Source: the supplement of paper PMC12669032

Key:
Assay in all cases: growth AUC relative to DMSO control (median of replicates) (fraction); higher = more growth (less inhibition), active = hit call of the paper
Conditions in all cases: 20 µM; 24 h;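 active = AUC reduced over 20% with Padj below 0.05 in at least 2 of 3 replicates; inactive = otherwise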
Coprococcus comes = tested on: Coprococcus comes
Outline: (§1)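 For each compound at 20 µM (1% DMSO), gut bacterial monocultures seeded at OD600 0.05 grew anaerobically in mGAM at 37 °C in round-bottom 96-well plates. Hourly OD600 readings over 24 h gave growth curves whose minimum OD was set to 0. Area under these curves was normalised to the plate median of solvent-only wells, or to row and column medians on the industrial chemical plate. Values are medians of three biological replicates grown on separate days.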

Escherichia coli ED1a = tested on: Escherichia coli ED1a
Outline: as §1

Escherichia coli IAI1 = tested on: Escherichia coli IAI1
Outline: as §1

Eubacterium rectale = tested on: Eubacterium rectale
Outline: as §1

[1] = tested on: Fusobacterium nucleatum subsp. animalis
Outline: as §1

Lactobacillus gasseri = tested on: Lactobacillus gasseri
Outline: as §1

Lactobacillus paracasei = tested on: Lactobacillus paracasei
Outline: as §1

Odoribacter splanchnicus = tested on: Odoribacter splanchnicus
Outline: as §1

[2] = tested on: Parabacteroides distasonis
Outline: as §1

Parabacteroides merdae = tested on: Parabacteroides merdae
Outline: as §1

Roseburia intestinalis = tested on: Roseburia intestinalis
Outline: as §1

Streptococcus salivarius = tested on: Streptococcus salivarius
Outline: as §1

Measured: growth AUC

CCNc1nc(Cl)nc(N(CC)CC)n1
inactive: Coprococcus comes 1.02 | Escherichia coli ED1a 1.02 | Escherichia coli IAI1 0.971 | Eubacterium rectale 1.04 | [1] 1.11 | Lactobacillus gasseri 0.925 | Lactobacillus paracasei 0.997 | Odoribacter splanchnicus 1.04 | [2] 1.07 | Parabacteroides merdae 1 | Roseburia intestinalis 1.01 | Streptococcus salivarius 1.02

FC(F)(F)C(=NOCC1OCCO1)c1ccc(Cl)cc1
inactive: Coprococcus comes 1.02 | Escherichia coli ED1a 1.01 | Escherichia coli IAI1 1.04 | Eubacterium rectale 1.06 | [1] 1.08 | Lactobacillus gasseri 1.01 | Lactobacillus paracasei 1.07 | Odoribacter splanchnicus 1.04 | [2] 1 | Parabacteroides merdae 1.03 | Roseburia intestinalis 1.17 | Streptococcus salivarius 1.02

CC(C)C1C2CCC1c1c(NC(=O)c3cn(C)nc3C(F)F)cccc12 (stereo not given)
inactive: Coprococcus comes 0.966 | Escherichia coli ED1a 1 | Escherichia coli IAI1 0.957 | Eubacterium rectale 0.971 | [1] 0.906 | Lactobacillus gasseri 0.702 | Lactobacillus paracasei 0.965 | Odoribacter splanchnicus 0.758 | Parabacteroides merdae 0.862 | Roseburia intestinalis 0.861 | Streptococcus salivarius 0.927
active: [2] 0.533

CP(=O)(O)CCC(=O)O
inactive: Coprococcus comes 0.993 | Escherichia coli ED1a 0.973 | Escherichia coli IAI1 0.999 | Eubacterium rectale 0.804 | [1] 0.999 | Lactobacillus gasseri 1.14 | Lactobacillus paracasei 0.999 | Odoribacter splanchnicus 1.04 | [2] 0.974 | Parabacteroides merdae 0.993 | Roseburia intestinalis 1.03 | Streptococcus salivarius 0.987

CCc1cc(C(=O)O)cc(CC)c1C1C(=O)N2CCOCCN2C1=O
inactive: Coprococcus comes 1 | Escherichia coli ED1a 1.02 | Escherichia coli IAI1 1.02 | Eubacterium rectale 1.01 | [1] 1.11 | Lactobacillus gasseri 1.11 | Lactobacillus paracasei 1.04 | Odoribacter splanchnicus 1.13 | [2] 0.99 | Parabacteroides merdae 1.04 | Roseburia intestinalis 0.952 | Streptococcus salivarius 1

CC(=O)Nc1cc(NS(=O)(=O)C(F)(F)F)c(C)cc1C
inactive: Coprococcus comes 0.977 | Escherichia coli ED1a 0.978 | Escherichia coli IAI1 0.976 | Eubacterium rectale 0.947 | [1] 0.983 | Lactobacillus gasseri 1.12 | Lactobacillus paracasei 0.563 | Odoribacter splanchnicus 1.03 | [2] 1.05 | Parabacteroides merdae 0.966 | Roseburia intestinalis 1.02 | Streptococcus salivarius 1

CCc1cccc(CC)c1N(COC)C(=O)CS(=O)(=O)[O-].[Na+]
inactive: Coprococcus comes 0.971 | Escherichia coli ED1a 0.979 | Escherichia coli IAI1 0.987 | Eubacterium rectale 1.02 | [1] 1.07 | Lactobacillus gasseri 1.05 | Lactobacillus paracasei 1.02 | Odoribacter splanchnicus 1.01 | [2] 1 | Parabacteroides merdae 1.01 | Roseburia intestinalis 1.03 | Streptococcus salivarius 0.964

CCCOC(=O)c1ccc(O)cc1
inactive: Coprococcus comes 1 | Escherichia coli ED1a 0.986 | Escherichia coli IAI1 0.971 | Eubacterium rectale 0.951 | [1] 0.985 | Lactobacillus gasseri 1.06 | Lactobacillus paracasei 1.01 | Odoribacter splanchnicus 0.945 | [2] 1.01 | Parabacteroides merdae 0.988 | Roseburia intestinalis 1 | Streptococcus salivarius 0.979

CC(C)(C)C(O)/C(=C\c1ccc(Cl)cc1)n1cncn1 (stereo not given)
inactive: Coprococcus comes 1.03 | Escherichia coli ED1a 0.988 | Escherichia coli IAI1 1.03 | Eubacterium rectale 0.978 | [1] 0.987 | Lactobacillus gasseri 0.943 | Lactobacillus paracasei 1.05 | Odoribacter splanchnicus 0.976 | [2] 0.959 | Parabacteroides merdae 0.948 | Roseburia intestinalis 0.973 | Streptococcus salivarius 0.955

CCc1nc2ncnn2c(N)c1CCCC(=O)O.Cl
inactive: Coprococcus comes 1.02 | Escherichia coli ED1a 1.02 | Escherichia coli IAI1 1.05 | Eubacterium rectale 1.07 | [1] 1.13 | Lactobacillus gasseri 0.975 | Lactobacillus paracasei 1.1 | Odoribacter splanchnicus 0.952 | [2] 0.991 | Parabacteroides merdae 0.997 | Roseburia intestinalis 0.991 | Streptococcus salivarius 1.01

CN(C(=O)NC(C)(C)c1ccccc1)c1ccccc1
inactive: Coprococcus comes 1.01 | Escherichia coli ED1a 1.01 | Escherichia coli IAI1 0.974 | Eubacterium rectale 0.981 | [1] 0.909 | Lactobacillus gasseri 1.01 | Lactobacillus paracasei 0.951 | Odoribacter splanchnicus 1.1 | [2] 0.952 | Parabacteroides merdae 1 | Roseburia intestinalis 1.02 | Streptococcus salivarius 0.933

CC1(C)C(=O)Oc2ccc(OS(C)(=O)=O)cc21
inactive: Coprococcus comes 0.992 | Escherichia coli ED1a 0.984 | Escherichia coli IAI1 1.01 | Eubacterium rectale 1.03 | [1] 1.1 | Lactobacillus gasseri 0.983 | Lactobacillus paracasei 0.965 | Odoribacter splanchnicus 0.993 | [2] 1.01 | Parabacteroides merdae 0.979 | Roseburia intestinalis 1.02 | Streptococcus salivarius 1.02

Nc1cccc(O)c1
inactive: Coprococcus comes 1.06 | Escherichia coli ED1a 1.01 | Escherichia coli IAI1 1.01 | Eubacterium rectale 0.984 | [1] 1 | Lactobacillus gasseri 1.04 | Lactobacillus paracasei 0.94 | Odoribacter splanchnicus 0.975 | [2] 0.993 | Parabacteroides merdae 1 | Roseburia intestinalis 0.989 | Streptococcus salivarius 1.02

Cc1cc(C)cc(OCC(C)Nc2nc(N)nc(C(C)(C)F)n2)c1 (stereo not given)
inactive: Coprococcus comes 0.958 | Escherichia coli ED1a 0.948 | Escherichia coli IAI1 0.956 | Eubacterium rectale 1.05 | [1] 0.813 | Lactobacillus gasseri 0.974 | Lactobacillus paracasei 0.993 | Odoribacter splanchnicus 0.992 | [2] 0.835 | Parabacteroides merdae 0.87 | Roseburia intestinalis 0.971 | Streptococcus salivarius 0.967

O=C(Nc1ccc(F)cc1)c1cccc(Oc2cccc(C(F)(F)F)c2)n1
inactive: Coprococcus comes 0.993 | Escherichia coli ED1a 0.95 | Escherichia coli IAI1 0.95 | Eubacterium rectale 1.02 | [1] 0.927 | Lactobacillus gasseri 0.87 | Lactobacillus paracasei 0.927 | Odoribacter splanchnicus 1.07 | [2] 0.905 | Parabacteroides merdae 0.911 | Roseburia intestinalis 0.918 | Streptococcus salivarius 0.956

CCCCCCCC/C=C\CCCCCCCC(N)=O
inactive: Coprococcus comes 0.869 | Escherichia coli ED1a 0.991 | Escherichia coli IAI1 0.953 | Eubacterium rectale 1.14 | [1] 1.02 | Lactobacillus gasseri 0.962 | Lactobacillus paracasei 1.02 | Odoribacter splanchnicus 1.04 | [2] 0.96 | Parabacteroides merdae 0.955 | Roseburia intestinalis 0.933 | Streptococcus salivarius 0.952

CCS(=O)(=O)c1nnc(N(C)C(=O)NC)s1
inactive: Coprococcus comes 0.938 | Escherichia coli ED1a 0.984 | Escherichia coli IAI1 0.99 | Eubacterium rectale 0.976 | [1] 1.01 | Lactobacillus gasseri 1.04 | Lactobacillus paracasei 0.851 | Odoribacter splanchnicus 0.992 | [2] 1.06 | Parabacteroides merdae 1.01 | Roseburia intestinalis 1 | Streptococcus salivarius 0.99

CCOC(=O)NCCOc1ccc(Oc2ccccc2)cc1
inactive: Coprococcus comes 0.954 | Escherichia coli ED1a 1 | Escherichia coli IAI1 0.976 | Eubacterium rectale 0.956 | [1] 0.943 | Lactobacillus gasseri 1.03 | Lactobacillus paracasei 0.949 | Odoribacter splanchnicus 0.931 | [2] 0.932 | Parabacteroides merdae 0.974 | Roseburia intestinalis 0.984 | Streptococcus salivarius 0.976

Oc1c(Cl)cc(Cl)c(Cl)c1Cc1c(O)c(Cl)cc(Cl)c1Cl
inactive: Escherichia coli ED1a 0.867 | Escherichia coli IAI1 0.856
active: Coprococcus comes 0.19 | Eubacterium rectale 0.0106 | [1] 0.078 | Lactobacillus gasseri 0.037 | Lactobacillus paracasei 0.0796 | Odoribacter splanchnicus 0.018 | [2] 0.026 | Parabacteroides merdae 0.0156 | Roseburia intestinalis 0.0498 | Streptococcus salivarius 0.0329

Cl.NCCO/C=C/[C@H](N)C(=O)O
inactive: Coprococcus comes 0.947 | Escherichia coli ED1a 1.03 | Escherichia coli IAI1 1.02 | Eubacterium rectale 1.08 | [1] 0.981 | Lactobacillus gasseri 0.853 | Lactobacillus paracasei 1.02 | Odoribacter splanchnicus 0.8 | [2] 0.828 | Parabacteroides merdae 1.01 | Roseburia intestinalis 0.975 | Streptococcus salivarius 1.05
